LYPLA2 counter = LYPLA2 inhibitors, primary screen, counter-screen for PME1 inhibitor project, biochemical, fluorescence polarization, FP-Rh probe ABPP; recombinant LYPLA2; 320,000 tested, 0.38% active; AID 2177, 2009; inhibition, % at 5.9 µM;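 active means inhibition above the screen-wide mean plus 3 SD, limit set per campaign, cut at about 26% in these data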;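 further: 0% = LYPLA2 with DMSO and 100% = wells lacking LYPLA2 enzyme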
PME-1 inh = PME-1 inhibitors via competitive probe labeling, primary screen, biochemical, fluorescence polarization, FP-Rh probe, HTS. AID 2130, 2009. 320,000 tested, 0.53% active. inhibition, % at 5.9 µM. recombinant PME-1;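 active means inhibition above the campaign mean of all compounds plus 3 SD, cut at about 26% in these data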;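 further: competitive labeling of PME-1 active site by serine hydrolase directed probe; 0% = PME-1 with DMSO and 100% = wells lacking PME-1 enzyme; inhibitors block probe labeling so polarization falls and inhibition rises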
Target sequence (Q9Y570 whole entry, looked up): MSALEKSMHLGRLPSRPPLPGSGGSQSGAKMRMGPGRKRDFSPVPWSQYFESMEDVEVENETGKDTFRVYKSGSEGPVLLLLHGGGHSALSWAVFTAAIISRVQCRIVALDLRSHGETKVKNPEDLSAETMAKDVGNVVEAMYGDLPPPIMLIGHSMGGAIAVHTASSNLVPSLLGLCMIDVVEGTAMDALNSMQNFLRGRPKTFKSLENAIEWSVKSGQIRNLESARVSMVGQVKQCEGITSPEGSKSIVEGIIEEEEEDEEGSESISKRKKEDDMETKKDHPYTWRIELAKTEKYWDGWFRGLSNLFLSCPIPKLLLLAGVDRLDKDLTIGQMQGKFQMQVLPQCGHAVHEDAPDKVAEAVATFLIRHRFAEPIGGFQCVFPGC
Fam108B counter = mouse Fam108B serine hydrolase inhibitors, primary screen, counter-screen for RBBP9 inhibitor project, biochemical, fluorescence polarization. recombinant Fam108B, FP-Rh probe fluorescence polarization. inhibition, % at 9.51 µM. 300,000 tested, 0.33% active;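 active means inhibition above the screen mean inhibition plus 3 SD, computed separately per campaign, cut at about 18% in these data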;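 further: inhibitors lower polarization as less probe binds the enzyme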
PREPL inhibitor = PREPL enzyme inhibitors, primary screen, biochemical, fluorescence polarization | Prolyl endopeptidase-like (Homo sapiens), Q4J6C6 | recombinant PREPL, fluorescence polarization activity-based probe | inhibition, % at 5.96 µM | 320,000 tested, 0.68% active | AID 2751, 2010; in the data active means inhibition above about 43%;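 further: 0% = enzyme with DMSO and 100% = wells lacking enzyme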
LYPLA1 inh = LYPLA1 inhibitors, primary screen, counter-screen for PME1 inhibitor project, biochemical, fluorescence polarization, FP-Rh probe ABPP | AID 2174, 2009 | inhibition, % at 5.9 µM | recombinant LYPLA1 | 320,000 tested, 0.16% active;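 active means inhibition above the mean of all tested compounds plus 3 SD, set per campaign, cut at about 14% in these data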;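 further: inhibitors block serine hydrolase probe labeling of LYPLA1 so polarization falls; 0% = enzyme with DMSO and 100% = wells lacking LYPLA1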
Target sequence (O75608 whole entry, looked up): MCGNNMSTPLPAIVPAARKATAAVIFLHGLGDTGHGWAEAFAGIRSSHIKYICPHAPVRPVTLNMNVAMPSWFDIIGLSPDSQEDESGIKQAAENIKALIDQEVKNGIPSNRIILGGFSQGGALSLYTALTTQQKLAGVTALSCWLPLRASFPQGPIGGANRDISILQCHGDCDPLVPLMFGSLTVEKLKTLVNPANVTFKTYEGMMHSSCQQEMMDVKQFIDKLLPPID
Fam108b confirm = mouse Fam108b serine hydrolase inhibitors, confirmation, counter-screen for RBBP9 inhibitor project, biochemical, fluorescence polarization, triplicate; inhibition, % at 9.51 µM; recombinant Fam108b, FP-Rh probe fluorescence polarization; 930 tested, 44% active; shares compounds with Fam108B counter;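 active means inhibition above a limit from the primary screen, the mean over all compounds plus 3 SD, cut at about 19% in these data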;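 further: 0% = median of active Fam108b wells and 100% = catalytically dead S170A mutant; inhibitors free the probe so polarization falls as inhibition rises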
Fam108b ABPP HTS = inhibition of mouse Fam108b by HTS hits, late-stage follow-up, biochemical, gel-based ABPP, soluble recombinant form; shares compounds with Fam108B counter; fluorophosphonate probe; inhibition, % at 20 µM; 260 tested, 44% active; in the data active means inhibition above about 40%
The depositor's hits bear a star; x = no result shown. Hits are enriched below; roughly 1.3% of the tested compounds scored in any of these assays.

SMILES	LYPLA2 counter	PME-1 inh	Fam108B counter	PREPL inhibitor	LYPLA1 inh	Fam108b confirm	others
Cc1ccc(S(=O)(=O)/N=C2\C=C(Nc3ccc(O)cc3)C(=O)c3ccccc32)cc1	x	x	x	39.3	x	x
CC1=NC(=O)C(N=Nc2cccc(O)c2)N1c1ccccc1 (stereo not drawn)	-3.8	30.4*	4.1	3.7	-5.3	x
COC(=O)c1ccccc1-c1ccc(/C=N/NC(N)=O)o1	-3.1	-0.1	5.1	-0.5	-0.4	x
CCOc1ccc2c(c1)sc(N)[n+]2Cc1cc(C)cc2cccnc12	34.8*	12.1	1.5	-11.8	0.2	x
N#Cc1cccc(NC(=O)CSc2ccc3c4c(cccc24)C(=O)c2ccccc2-3)c1	1.1	9.6	35.3*	9.8	-0.8	21.4*
C/C(=N\NC(=O)c1ccccc1O)C1C(=O)c2ccccc2C1=O	15.3	14.9	51.5*	20.9	5.7	50.7*
O=C(Cc1ccc(Nc2nc3ccc(Br)cc3[nH]2)cc1)NCCc1cccs1	0.5	23.6	14.4	31.4	-8.3	x
COc1ccc2sc(-c3ccc(N(C)C)cc3)c(C#CC(C)(C)O)c2c1	1.1	10.4	x	12.8	-0.4	x
O=C(O)c1ccccc1Nc1ccccc1C(=O)O	3.2	4.4	-1.9	-0.7	1.1	x
COc1ccc(N/N=C(\C=N\O)C(=O)c2ccc(OC)cc2)cc1	15.7	57.4*	47.2*	4.8	5.4	42.3*
COc1ccc(NC(=O)Nc2ccccc2OC)cc1	-1.4	7.1	3.8	4.1	-2.4	x
CC1CCCCN1C(=S)NCc1ccco1 (stereo not drawn)	3.0	-2.3	2.3	1.2	-0.2	x
COc1ccc(Nc2ncnc3sc(-c4ccccc4)cc23)cc1	9.6	33.5*	12.2	25.7	-3.5	x
Brc1ccc(-c2csc(Nc3nc(-c4ccc(Br)cc4)cs3)n2)cc1	1.1	22.2	50.2*	-1.5	-7.9	33.7*	Fam108b ABPP HTS=85.0*
COc1ccc(Nc2ccccc2N)cc1	-28.0	-32.0	-23.5	2.0	-15.2	x
Cc1ccc(S(=O)(=O)/N=C2\C=C(Nc3cccc(C(=O)O)c3)C(=O)c3ccccc32)cc1	20.9	24.7	49.6*	32.3	2.9	60.3*	Fam108b ABPP HTS=0.0
O=C1C=C(Nc2ccccc2C(=O)O)c2ccccc2C1=O	4.6	4.2	21.0*	12.4	0.8	35.5*	Fam108b ABPP HTS=0.0
COC(=O)c1ccccc1NC(=O)CSc1nnnn1CC(=O)O	5.3	-5.5	-3.0	1.4	0.3	x
N#Cc1c(N2CCCC(O)C2)nc(N)c2c(N)nc3c(c12)CC(=O)N3C12CC3CC(CC(C3)C1)C2 (stereo not drawn)	0.1	11.2	19.2*	22.9	-2.7	17.3
Nc1c(S(=O)(=O)c2cccc(Cl)c2)c2nc3ccccc3nc2n1N=Cc1ccc(O)c(O)c1	x	x	x	x	x	x	Fam108b ABPP HTS=80.0*
CC1=NOC(=O)/C1=C/c1ccc(-c2ccc(Cl)cc2)o1	10.7	-1.0	18.8*	-3.0	3.5	15.9
Cc1cc(C(=O)N/N=C/c2cccc([N+](=O)[O-])c2)c(C)n1-c1ccccc1	6.5	28.9*	4.4	16.6	1.9	x
CN(C)c1ccc(C=NN2C(=S)SC(C)(C)C2N(O)C(=O)Nc2ccc([N+](=O)[O-])cc2)cc1 (stereo not drawn)	x	x	x	x	x	x	Fam108b ABPP HTS=95.0*
Cn1cccc1-c1cc(C(=O)N/N=C/c2ccccc2Cl)[nH]n1	-5.2	0.3	0.6	15.0	1.7	x
O=C(CSc1ccc(Cl)cc1)Nc1nnc(-c2cccc([N+](=O)[O-])c2)s1	-4.3	-4.5	-12.9	24.9	-0.8	x
SMILES	LYPLA2 counter	PME-1 inh	Fam108B counter	PREPL inhibitor	LYPLA1 inh	Fam108b confirm	others
COc1ccccc1NC(=O)CCCCCN1C(=O)c2cccc([N+](=O)[O-])c2C1=O	-2.6	-0.3	0.0	-9.7	-2.0	x
C=CCOC(=O)C1CC=CCC1C(=O)Oc1ccc(F)cc1F (stereo not drawn)	0.8	5.7	0.2	-3.0	0.9	x
CCCCn1c(N)c(N(CCOC)C(=O)c2ccc(C)o2)c(=O)[nH]c1=O	-1.8	8.3	1.2	9.0	0.3	x
O=C1C(Cl)=C(Nc2ccc3cn[nH]c3c2)C(=O)c2ccccc21	14.9	29.0*	20.1*	35.5	-0.4	31.3*	Fam108b ABPP HTS=70.0*
Cc1ccccc1/C=N/Nc1nc2ccccc2[nH]1	1.3	-40.5	5.3	40.8	1.5	x
CCOC(=O)C1=C(C)Nc2ccccc2N/C1=N\S(=O)(=O)c1ccc(Cl)cc1	2.0	2.0	x	-3.8	-3.8	x
CCOC(=O)c1c(C)[nH]c(C2=NNC(=Nc3cccc(Cl)c3)SC2)c1C	-3.5	34.4*	21.6*	18.1	-9.5	-3.7
CCN(Cc1ccccc1)S(=O)(=O)c1ccc(C(=O)N2CCN(c3nc4ccccc4s3)CC2)cc1	-2.3	-0.2	-4.4	1.6	-1.3	x
C[C@H](CCC(=O)O)[C@H]1CC[C@H]2[C@@H]3[C@H](O)C[C@@H]4C[C@H](O)CC[C@]4(C)[C@H]3CC[C@]12C	0.5	-7.1	-0.3	8.8	0.7	x
CC(C)CCOc1ccc(C2(C)NC(=O)NC2=O)cc1 (stereo not drawn)	10.4	-0.2	-3.4	-16.4	-0.7	x
CN(C)c1ccc(/C=N/N2C(=S)SC(C)(C)C2N(O)C(=O)Nc2ccc([N+](=O)[O-])cc2)cc1 (stereo not drawn)	3.5	5.0	33.3*	3.4	-3.4	99.5*
COC(=O)c1ccc(COc2ccc(/C=C(\C#N)c3nc4ccccc4[nH]3)cc2OC)o1	-58.4	-29.5	18.6*	4.8	-25.6	-15.8
Cc1nn(-c2ccccc2)c2sc(-c3n[nH]c(=S)o3)cc12	5.7	39.1*	7.1	20.0	8.7	x
Cc1c(Br)c(=O)oc2c(Br)c(O)c(O)cc12	3.0	13.6	24.7*	31.6	5.1	21.0*
NC(=O)Nc1ccccc1C(=O)N1CCC(O)(c2ccc(Cl)cc2)CC1	-3.4	5.6	43.1*	-11.3	-2.7	1.3
COc1cc(/C=N/NC(=O)c2cc3c(ccc4ccccc43)o2)cc(OC)c1O	2.9	34.3*	27.2*	23.1	-2.4	20.3*
CCOC(=O)c1cc(S(=O)(=O)N2CCCC2)cn1C	-0.9	3.8	1.1	-4.2	-1.0	x
C#CCSc1nnnn1-c1ccc(OCC)cc1	4.2	4.3	-0.3	3.9	2.5	x
COc1cc(/C=C2/C(=O)c3cccc([N+](=O)[O-])c3C2=O)c(Br)cc1O	4.4	31.7*	26.7*	30.7	1.2	40.1*	Fam108b ABPP HTS=45.0*
CCCC(=O)NC(c1cccs1)c1cc([N+](=O)[O-])c2cccnc2c1O (stereo not drawn)	2.9	10.5	3.7	1.2	-5.3	x

Compound activity (PubChem)
